Reference: PubChem BioAssay AID504652 (National Center for Advancing Translational Sciences (NCATS), 2011)
“And” between values parts separate entries of the source, which are not always exact repeats. Identical values can stand only once. Out of some 360,000 compounds screened, about 11,000 (3.1%) were called active. Cut-off read from the data, not from the text of the source: active = activity change below about -30%; inactive = the rest. Only a selection was taken, and actives are over-represented in it overall. A structure can be active in one record and inactive in another.

molecular target: D(1A) dopamine receptor (Homo sapiens) (UniProt P21728); test: Antagonist of Human D 1 Dopamine Receptor: qHTS; conditions: HEK293 TREx D1 cells, calcium flux, dopamine EC80; at 10 µM; stronger effect = lower value
Outline: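 Using tetracycline-induced force-coupled D1 Hek293 cells and a calcium dye, signals were followed for 180 s after compound, then for 180 s after EC80 dopamine, to detect inhibitors.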
% is set by controls: 0 for no effect and ±100 for the full control effect.

D(1A) dopamine receptor (Homo sapiens), sequence (P21728 whole entry, looked up): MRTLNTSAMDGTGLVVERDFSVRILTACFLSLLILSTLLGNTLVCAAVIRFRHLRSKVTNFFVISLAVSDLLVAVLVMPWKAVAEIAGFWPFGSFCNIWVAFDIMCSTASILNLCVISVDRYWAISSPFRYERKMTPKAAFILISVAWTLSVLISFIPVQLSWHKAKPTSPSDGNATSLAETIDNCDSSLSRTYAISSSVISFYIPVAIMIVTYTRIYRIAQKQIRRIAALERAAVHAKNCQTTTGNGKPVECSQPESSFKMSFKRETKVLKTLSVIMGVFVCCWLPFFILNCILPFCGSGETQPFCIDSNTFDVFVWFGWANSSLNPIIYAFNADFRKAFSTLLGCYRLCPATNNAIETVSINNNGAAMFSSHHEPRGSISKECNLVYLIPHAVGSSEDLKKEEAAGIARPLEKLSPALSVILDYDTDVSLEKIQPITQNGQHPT

Activity change, negative = inhibition, active:
CC(=O)Cc1nsc(NC(=O)c2ccc(COc3ccc(C)cc3)o2)n1 -39.7%
CCN(Cc1ccncc1)C(=O)c1cccc(S(=O)(=O)N2CCOCC2)c1 -44.2%
COc1ccc(C(=O)C2CCCN(Cc3cccn3-c3ccccn3)C2)c(C)c1 (stereo not given) -34.5%
O=C(CCCN=C1NS(=O)(=O)c2ccccc21)OCC(=O)c1ccc(F)c(F)c1 -64.4%
CCN(CC)CCC(c1ccc2c(c1)OCO2)c1c(OC)cc(OC)c2c(-c3ccccc3)cc(=O)oc12 (stereo not given) -32.2%
COc1cc(CCC(=O)N2CCN(c3ccccc3Cl)CC2)cc(OC)c1OC -35%
Cc1ccc2c(=O)c(C(=O)c3cccc(Cl)c3)cn(CC(=O)NCc3ccccc3)c2n1 -33.4%
COc1ccc(C(CC(=O)Nc2ccc(C)cc2)NC(=O)C(F)(F)F)cc1 (stereo not given) -43.5%
CC1(C(=O)NNC(=S)NCC2CCCO2)CC1(Cl)Cl (stereo not given) -33.9%
Cc1ccc(S(=O)(=O)N(CC(=O)NCc2ccco2)c2ccccc2C)cc1 -44.4%
COc1cc(OC)c2ccc(=O)oc2c1C(CCN1CCN(c2ccccc2)CC1)c1ccc2c(c1)OCO2 (stereo not given) -83.8%

Activity change, negative = inhibition, -14.3% (inactive) and -32% (active):
CC(=O)N1CCCc2cc(S(=O)(=O)N3CCCC(C(=O)N4CCN(c5cccc(Cl)c5)CC4)C3)ccc21 (stereo not given)

Activity change, negative = inhibition, inactive:
COc1ccccc1N1CCN(C(=O)CCS(=O)(=O)c2ccc3c(c2)NC(=O)C(C)S3)CC1 (stereo not given) 5.52%
Cc1ccc2[nH]c3c(c2c1)CN(C(=O)CN1CCN(c2ccccc2)CC1)CC3 -26.5%
COc1cc(C(CC(=O)NCCC(C)C)N2Cc3ccccc3C2=O)cc(OC)c1OC (stereo not given) -5.18%
CC1Sc2ccc(S(=O)(=O)CCC(=O)NCc3ccccc3Cl)cc2NC1=O (stereo not given) -9.63%
CCc1ccc(Oc2coc3cc(O)ccc3c2=O)cc1 -2.88%
O=CN1CCN(C(=O)c2ccc3c(c2)OCO3)CC1 11.7%
COc1ccccc1C(=O)Nc1ccc(C)c(S(=O)(=O)N2CCCCC2)c1 -2.3%
CCn1cc(C(=O)NCCc2ccccc2)c(=O)c2cc(S(=O)(=O)N3CCCCCC3)ccc21 -7.94%
Cc1ccc(NS(=O)(=O)c2ccc3c(c2)n(C)c(=O)c(=O)n3C)c(C)c1 3.25%
COc1ccc2c(C)cc(SCC(=O)NCC3CCCO3)nc2c1 (stereo not given) -21.4%
COC(=O)c1ccc(-c2noc(CN(Cc3ccccn3)CC3CCCO3)n2)cc1 (stereo not given) -16.4%
Cc1ccc(C(=O)Nc2ccccc2F)cc1S(=O)(=O)N1CCOCC1 -16.7%
CCOC(=O)c1cnc(-n2nc(C)cc2C)nc1NNc1cc(C)nc(-c2ccccc2)n1 -5.98%
CCOC(=O)c1cc(-c2ccc(OC)c(S(=O)(=O)Nc3ccc(OC)cc3OC)c2)on1 -13.6%
CC(=O)c1ccc(NC(=O)c2nc(-c3ccc(C)cc3)n3c2CCCCC3)cc1 -2.03%
Cc1ccc(Cl)cc1NC(=O)CCC(=O)N1CC(C)Sc2ccccc21 (stereo not given) 0.985%
COc1ccc(S(=O)(=O)NCCSc2nnnn2-c2ccccc2)cc1 -6.65%
COc1ccccc1N1CCN(C(=O)C2CCN(S(=O)(=O)c3c(C)noc3/C=C/c3ccc(C)cc3)CC2)CC1 1.37%
Cc1cc(C)cc(NS(=O)(=O)c2ccc(-c3cc(C)no3)s2)c1 -9.8%
COC(=O)c1cc(S(=O)(=O)N2CCN(c3cc(Cl)ccc3C)CC2)c[nH]1 5.54%
CSc1ccc(CCNC(=O)c2cnn(-c3ccccc3)c2-n2cccc2)cc1 1.42%
CCc1nc2onc(C)c2c(=O)n1CC(=O)O 10.4%
CCN(c1ccc(Cl)cc1)S(=O)(=O)c1nnc(NC(=O)c2ccco2)s1 -1.57%
O=C(NCc1ccccc1Cl)c1cccn1-c1nnc(N2CCCCC2)s1 -10.7%
Cc1nnc(C)n1-c1ccc(C(=O)Nc2cccc(Br)c2)cc1 -6.55%
COc1ccc(Nc2cc(C(=O)NCCCN(C)c3ccccc3)c3ccccc3n2)c(OC)c1 -3.52%
CCOC(=O)c1ccc(NC(=O)C2CC(=O)Nc3nc4ccccc4n32)cc1 (stereo not given) 2.09%
CC(C)N(Cc1nnc(-c2ccc(Cl)cc2)o1)C(=O)C1=COCCO1 2.43%
CN(C)CCCn1c(=O)n(Cc2ccccc2)c(=O)c2c3c(sc21)CCCCC3 3.11%
COc1cccc(COC(=O)C2CCN(S(=O)(=O)c3cccs3)CC2)c1OC -15.5%
Cc1ccccc1C(=O)N(Cc1ccc(N(C)C)cc1)CC1CCCO1 (stereo not given) 12.9%
CCc1ccc(NC(=O)c2cc3c(=O)n(Cc4cccnc4)ccc3nc2C)cc1 -4.72%
COc1cc2nc(NCC(C)c3ccccc3)n3nc(-c4ccccc4)nc3c2cc1OC (stereo not given) -4.86%
COc1cccc(NC(=O)CN2C(=O)c3ccccc3Sc3ncccc32)c1 5.53%
O=C(NCCc1ccccc1)c1ccc2c(c1)N(Cc1ccc(F)cc1)C(=O)c1ccccc1S2(=O)=O 6.04%
Cc1cccc(N2CCN(C(=O)CCSCc3ccccc3F)CC2)c1C 10%
CCOc1ccccc1NC(=O)CN1CCN(S(=O)(=O)c2ccc(Br)cc2)CC1 6.89%
O=C(Nc1ccccc1)O/N=C1/CCCc2occc21 7.6%
Cc1cc(Cl)ccc1OCCCC(=O)NCc1ccncc1 -15.1%
COc1ccc(CS(=O)/C(Cl)=C(/Cl)C(=O)Nc2ccc(OC)nc2)cc1 (stereo not given) -16.1%
Cc1ccc(-n2c3nc(=O)[nH]c(=O)c-3cc3c(Cl)cccc32)cc1 7.04%
Cc1ccc(Cl)cc1NC(=O)CCS(=O)(=O)c1ccc(Br)s1 6.29%
Cc1ccc(C(=O)NCCSc2c(C)[nH]c3ccccc23)cc1C -23.5%
